# In PubChem BioAssay (NCATS):
# Records with an inconclusive call do not appear. Unmarked numbers belong to inactive results. Calls of active or inactive are those of the source. Calls follow the shape of the dose curve; as a rule, active = well fitted cell-killing curve with a large enough effect; inconclusive = small, poorly fitted or top-dose-only effect, or effect the other way; inactive = no such curve, though single readings can be large or run the other way.
# Test: Quantitative High-Throughput drug screen in 47 multiple myeloma cell lines against the NCATS MIPE library collection: Karpas620_DSMZ cell viability assay (AID 1918959); also: nearly all actives have a fitted effect of over 30% in size
# Details: Karpas620 myeloma viability, CellTiter-Glo ATP luminescence, 48 h; series mostly up to 45.8 µM; viability (% of DMSO): at the top concentration
# Description: PI: Beverly A. Mock Ph.D.
# Laboratory of Cancer Biology and Genetics,
# Center for Cancer Research, National Cancer Institute,
# National Institute of Health, Bethesda, Maryland
# Drug resistance and disease progression are common in multiple myeloma (MM) patients, underscoring the need for new therapeutic combinations. […] We hypothesized that effective combinations would reduce MYC expression and enhance p16 activity. […] These preclinical data identify potentially useful drug combinations for evaluation in drug-resistant MM and reveal potential mechanisms of combined drug sensitivity.
# Described herein is the primary MIPE qHTS used to cherrypick compounds. Validated compounds were then further tested for potential synergistic activiy.
# [1] Peat TJ, Gaikwad SM, Dubois W, Gyabaah-Kessie N, Zhang S, Gorjifard S, Phyo Z, Andres M, Hughitt VK, Simpson RM, Miller MA, Girvin AT, Taylor A, Williams D, D'Antonio N, Zhang Y, Rajagopalan A, Flietner E, Wilson K, Zhang X, Shinn P, Klumpp-Thomas C, McKnight C, Itkin Z, Chen L, Kazandijian D, Zhang J, Michalowski AM, Simmons JK, Keats J, Thomas CJ, Mock BA. Drug combinations identified by high-throughput screening promote cell cycle transition and upregulate Smad pathways in myeloma. Cancer Lett. 2023 Aug 1;568:216284. doi: 10.1016/j.canlet.2023.216284. Epub 2023 Jun 24. PMID: 37356470; PMCID: PMC10408729.
# SEQUENCE No. (e.g., 1, 2, 3, etc.); […] (e.g., Cells, Incubation, Reagent, etc.); VALUE and DESCRIPTION.
# 1; Cells; 5 uL; white, solid bottom 1536-well Greiner assay plate.
# 2; Compounds; 23 nL; Kalypsis pin tool (Wako USA) equipped with a 1536-well pin head to transfer to the assay plates.
# 3; Incubation; 48 hours; 37C incubation.
# 4; Reagent;5uL; CellTiter Glo (Promega).
# 5; Detector; 425V; Luminescence; Viewlux PerkinElmer.
# NOTES (numbers refer to Sequence numbers above)
# 1. The cell-based screening methods employed in this study were like those previously published. Briefly, the corresponding myeloma cell lines were screened in 1,536-well plates with 500 cells, 5-uL per well for inhibition of cell viability (assessed by measuring ATP levels with CellTiterGlo).
# 2. NCATS MIPE 4.0 library of approved and investigational drugs were added using the Kalypsis pin tool. Wells treated with DMSO only for 100% viability and media only wells for 0% viability were used as controls.
# 3. The assay plates were covered and incubated for 48 hours in a 37C, 5% CO2 incubator with controlled humidity.
# 4. After 48 hours, CellTilter-GloTM luminescent substrate mix (Promega) reagent was added to the assay plate and plates we incubated for 5 min at room temperature.
# 5. Signal was measured as median relative luminescence units on a ViewLux (PerkinElmer) multiplate reader.
# [1] Heske CM, Davis MI, Baumgart JT, Wilson K, Gormally MV, Chen L, Zhang X, Ceribelli M, Duveau DY, Guha R, Ferrer M, Arnaldez FI, Ji J, Tran HL, Zhang Y, Mendoza A, Helman LJ, Thomas CJ. Matrix Screen Identifies Synergistic Combination of PARP Inhibitors and Nicotinamide Phosphoribosyltransferase (NAMPT) Inhibitors in Ewing Sarcoma. Clin Cancer Res. 2017 Dec 1;23(23):7301-7311. doi: 10.1158/1078-0432.CCR-17-1121. Epub 2017 Sep 12. PMID: 28899971; PMCID: PMC6636827.
# Potency is read from the fitted curve at half-maximal effect.
Compound,viability (% of DMSO),Potency
CC(C)c1cccc(C(C)C)c1O,118%,
O=P1(N(CCCl)CCCl)NCCCO1 (stereo unspecified),,18.7 µM (active)
CCC1(c2ccc(N)cc2)CCC(=O)NC1=O (stereo unspecified),108%,
CC(NC(C)(C)C)C(=O)c1cccc(Cl)c1 (stereo unspecified),118%,
O=C(O)CCCc1ccc(N(CCCl)CCCl)cc1,114%,
C[C@]12CC[C@H]3[C@@H](CC[C@@]45O[C@H]4C(O)=C(C#N)C[C@]35C)[C@H]1CC[C@H]2O,111%,
C[C@]12CC[C@@H]3c4ccc(OC(=O)N(CCCl)CCCl)cc4CC[C@H]3[C@@H]1CC[C@@H]2OP(=O)(O)O,118%,
CN1C(=O)CCS(=O)(=O)C1c1ccc(Cl)cc1 (stereo unspecified),104%,
COc1cc(OC)c(OC)cc1C=O,103%,
CC(C)C[C@H](CN)CC(=O)O,107%,
CN1C(=O)COc2c(C(=O)NC3CN4CCC3CC4)cc(Cl)cc21 (stereo unspecified),119%,
